Assay outcomes: PubChem, National Center for Advancing Translational Sciences (NCATS)
Rows were chosen to be rich in hits. Some 6% of all compounds tested hit in one or more screens of this group.
D1 antagonist: Antagonist of Human D 1 Dopamine Receptor: qHTS. activity change, negative = inhibition, % at 10 µM. HEK293 TREx D1 cells, calcium flux, dopamine EC80; stronger effect = lower value. 360,000 compounds, 3.2% hits. D(1A) dopamine receptor (Homo sapiens), P21728. AID 504652, 2011; in the data active = activity change below about -30%
Target sequence (P21728 whole entry, looked up): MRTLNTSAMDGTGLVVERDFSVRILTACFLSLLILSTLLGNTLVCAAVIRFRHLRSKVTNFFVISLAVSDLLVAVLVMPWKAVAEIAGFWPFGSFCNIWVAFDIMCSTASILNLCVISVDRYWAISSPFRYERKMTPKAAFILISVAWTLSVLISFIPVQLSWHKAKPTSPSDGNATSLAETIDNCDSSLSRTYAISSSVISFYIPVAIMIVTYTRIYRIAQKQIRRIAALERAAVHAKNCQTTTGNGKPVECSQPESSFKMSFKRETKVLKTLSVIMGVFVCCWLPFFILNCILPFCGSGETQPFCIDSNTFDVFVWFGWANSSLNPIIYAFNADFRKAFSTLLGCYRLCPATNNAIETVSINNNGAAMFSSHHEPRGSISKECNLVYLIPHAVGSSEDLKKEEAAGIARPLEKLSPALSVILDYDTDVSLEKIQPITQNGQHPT
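After overnight tetracycline induction at 30 C, force-coupled D1 HEK293 cells took up a no-wash calcium dye at room temperature. Compounds were added and monitored 180 s, and the response to EC80 dopamine was then recorded.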
D1 ag: Allosteric Agonists of the Human D1 Dopamine Receptor: qHTS; HEK293 T-REx D1 cells, calcium flux, agonist mode; AID 504660, 2011; 360,000 compounds, 1% hits; activation, % at 2 µM; in the data active = activation above about 30%
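Inducible HEK293 T-REx D1 cells, force-coupled to calcium signalling, were plated at 4000 cells/well with tetracycline and held overnight at 30 C. After no-wash calcium dye loading, compound-evoked calcium rise over 180 s flagged agonists.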
DRD3 antagonist: qHTS of D3 Dopamine Receptor Antagonist: qHTS. 360,000 compounds, 2.5% hits. max response, negative = inhibition, %. D(3) dopamine receptor (Homo sapiens), P35462. D3R cells, DiscoveRx beta-arrestin luminescence, antagonist mode; stronger effect = lower value. AID 652054, 2013; in the data active = max response below about -50%; inconclusive = no clear call, values can overlap the other calls
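Cells plated overnight at 1500 cells/well, then exposed to library compounds with dopamine controls for 90 minutes at 37 degrees C. DiscoveRx reagent added for 30–60 minutes at room temperature; luminescence read, quantitative HTS format.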
DRD3 agonist: qHTS of D3 Dopamine Receptor Agonist: qHTS; AID 652048, 2013; 410,000 compounds, 0.58% hits; D(3) dopamine receptor (Homo sapiens), P35462; D3R DiscoveRx beta-arrestin cells, luminescence, 90 min; max activation, %; in the data active = max activation above about 30%
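Agonist mode: compounds and dopamine controls were applied to plated cells for 90 min at 37 degrees C after an overnight attachment at 1500 cells/well. Luminescent read-out followed 30 - 60 minutes at room temperature with DiscoveRx detection reagent.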
D1 PAM: Potentiators of Human D1 Dopamine Receptor: qHTS. D(1A) dopamine receptor (Homo sapiens), P21728. HEK293 TREx D1 cells, calcium flux, dopamine EC20 potentiation. potentiation, % at 10 µM. 360,000 compounds, 0.036% hits; in the data active = potentiation above about 30%
Numbers stand for hits; - = inactive; ? = inconclusive; . = no result given; ! = a repeat was not active.

SMILES | D1 antagonist | D1 ag | DRD3 antagonist | DRD3 agonist | D1 PAM
Cc1cc(N2CCN(C)CC2)ccc1NC(=O)c1ccc(-c2ccc(Cl)cc2)o1 | -62 | - | - | - | -
Cc1ccc(C(=O)CSC2=C(C#N)C(c3ccco3)C3=C(CC(C)(C)CC3=O)N2)cc1 (centres undefined) | - | - | -59 | - | -
COc1ccc(OC)c(-c2cc(C3CCN(C(=O)OC(C)(C)C)CC3)[nH]n2)c1 | - | - | - | 46 | -
Cc1c(Cl)cccc1NC(=S)N1CCN(Cc2ccccc2)CC1 | - | - | - | - | -
COc1cccc(Cn2c(CNS(=O)(=O)c3ccc4c(c3)CCCC4)nc3cccnc32)c1 | - | - | . | - | -
CC(C)c1ccc(-c2csc3ncnc(N4CCN(C)CC4)c23)cc1 | - | - | -72 | - | -
O=C(N/N=C/C1C(c2ccccc2)C1(Cl)Cl)c1cccc(Br)c1 (centres undefined) | - | - | -53 | - | -
O=C(Cc1cccs1)N1CCN(c2nc(-c3ccc(Cl)cc3)cs2)CC1 | - | - | - | 36.5 | -
CCOc1ccccc1NC(=O)c1nc(S(=O)(=O)Cc2cccc(C)c2)ncc1Cl | -31! | - | -96 | - | -
CCc1ccc(NCc2cc3cc4c(cc3n(CC(=O)Nc3ccc(OC)cc3)c2=O)OCO4)cc1 | - | - | . | - | -
CCCOc1ccc(CSc2ncn[nH]2)cc1 | - | - | -82 | - | -
O=C(O)c1ccc(N=NNc2cccc([N+](=O)[O-])c2)cc1 | - | - | - | - | -
O=C(/C=C/NNC(=O)c1ccc(Cl)cc1)c1ccccc1 | - | - | - | - | -
O=C(O)c1ccc(/C=C2\SC(=S)N(Nc3ccccc3)C2=O)cc1 | - | - | - | - | -
CCCn1nc(C(=O)NC2CCCC2)c2ccccc2c1=O | . | . | - | - | .
CCC(c1nnnn1Cc1cccs1)N1CCN(C(=O)c2ccco2)CC1 (centres undefined) | - | - | - | - | -
CCCc1nnc(NC(=O)Cn2c(=O)oc3ccccc32)s1 | - | - | - | - | -
COC(=O)c1cccc(NC(=O)CSc2nc(=O)cc(N)n2-c2ccccc2)c1 | - | - | -50.7 | - | -
CN(C)c1ccc(C(=O)N/N=C/c2ccccn2)cc1 | -40 | - | - | - | -
CC(C)CCN(C(=O)c1ccncc1)c1c(N)n(Cc2ccccc2)c(=O)[nH]c1=O | - | - | - | - | -
COc1ccc(-n2c(-c3cccc(C)c3[N+](=O)[O-])n[nH]c2=S)cc1 | - | - | -57 | - | -
Cn1c(C(=O)O)c(CC(=O)Nc2ccc(F)cc2F)c2ccccc21 | -50.4 | - | - | - | -
CCC(C(=O)Nc1ccc(S(=O)(=O)N(C)C2CCN(C)CC2)cc1)c1ccccc1 (centres undefined) | - | 30 | - | - | -
CCOc1ccc(NCc2nnc(SCc3ccccc3Cl)n2-c2ccccc2)cc1 | - | - | - | - | -
Cn1c(-c2ccc(F)cc2)cnc1NCc1cccc(F)c1 | - | - | ? | - | -
SMILES | D1 antagonist | D1 ag | DRD3 antagonist | DRD3 agonist | D1 PAM
CC1(C)CC(NC(=O)CSc2ccccc2)CC(C)(C)N1 | -34.4 | - | - | - | -
COc1ccc(OC(=O)c2nc(SCc3ccccc3C)ncc2Cl)cc1 | - | - | . | - | -
Clc1ccccc1CSc1nnc(Cn2cnc3ccccc32)n1-c1ccccc1 | -82 | - | - | - | -
CC(NCC(O)COc1ccccc1)C1COc2ccccc2O1 (centres undefined) | - | - | -85 | - | -
CCCc1nn2c(C)c(-c3ccccc3)nc2s1 | - | - | . | - | -
N#CCCn1nc(-c2ccc([N+](=O)[O-])cc2)cc1Nc1ccccc1NC(=O)C(F)(F)F | - | 31.3 | - | - | -
Cc1ccc(CCNS(=O)(=O)c2ccc3c(c2)CCN3C(=O)CCC(=O)O)cc1 | - | - | . | - | -
CCOc1cc(CNCCc2ccc(S(N)(=O)=O)cc2)ccc1OCc1ccc(Cl)cc1 | -56 | 79 | - | - | -
CCn1ncc(CN2CCCC(C(=O)Nc3cccc(-c4cc5ccccc5[nH]4)c3)C2)c1C (centres undefined) | -51 | 91 | - | - | -
CC(C)(C)n1nc2c(c1NC(=O)c1ccccc1)CS(=O)(=O)C2 | -41.1 | - | - | - | -
CC(Oc1ccc(Br)cc1)C(=O)NCC(C)(C)N1CCOCC1 (centres undefined) | - | - | - | - | -
COc1ccc2c(c1)CCc1c(C(=O)Nc3ccc(OC)c(OC)c3)noc1-2 | - | - | - | 34 | -
COc1cccc(NC(=O)C2CC(=O)N(c3ccc(Br)cc3)C2)c1 (centres undefined) | - | - | . | - | -
COc1ccc2c(c1)sc1ncc(C(=O)NCc3ccc(Cl)cc3)c(=O)n12 | - | - | . | - | -
CC1CCCN(C(=O)CSc2nnc3n(C4CCCC4)c(=O)c4ccccc4n23)C1 (centres undefined) | - | - | - | 47 | -
COc1ccccc1-c1c(C)nn2c(N3CCN(c4ccc(Cl)cc4)CC3)cc(C)nc12 | - | - | . | - | -
CC(C)c1ccc(S(=O)(=O)N2CCN(Cc3cccc(F)c3)CC2)cc1 | - | - | . | - | -
Cc1ccc(C2=NN(C(=O)CN3C(=O)c4ccccc4S3(=O)=O)C(c3ccco3)C2)cc1 (centres undefined) | -76.4 | - | - | - | -
O=S(=O)(c1ccccc1)N1CCN(C(=S)Nc2ccc(F)cc2)CC1 | - | - | - | - | -
CCOc1ccc(OCCOc2cccc(C(F)(F)F)c2)cc1 | - | - | - | - | -
Cc1ccc(-c2cc(C(=O)O)c3ccccc3n2)s1 | -46 | - | - | - | -
CC(=O)c1ccc(N2CCN(S(=O)(=O)c3c(C)[nH]c(C)c3C(=O)N3CCCC3)CC2)cc1 | - | - | - | - | -
CCC(=O)c1ccc(OCC(O)CN2CCc3ccccc3C2)cc1 (centres undefined) | - | - | -75 | - | -
Cc1ccccc1C(=O)NC1CC2CCCC(C1)N2Cc1ccccc1 (centres undefined) | - | - | -85 | - | -
Cc1nc(C)c(-c2csc(Nc3ccc(F)cc3)n2)s1 | -37.5 | - | - | - | -
SMILES | D1 antagonist | D1 ag | DRD3 antagonist | DRD3 agonist | D1 PAM
CC(=O)c1ccc(S(=O)(=O)N2CCN(C(=O)c3ccc(-n4nc(C)c(Cl)c4C)cc3)CC2)cc1 | - | - | - | 77 | -
O=c1[nH]c(=O)n([C@H]2CCCO2)cc1F | . | . | . | - | .
COc1ccc2c(CNC3CCCCCC3)c(C(=O)O)n(Cc3ccccc3F)c2c1 | - | - | . | - | -
O=C(NCCc1csc(-c2ccccc2)n1)c1cccs1 | -60 | - | - | - | -
Cc1ccc(NS(=O)(=O)c2cc(C(=O)NCc3ccccn3)ccc2Cl)cc1C | -31 | - | - | - | -
COc1cc(/C=N/NC(=O)c2ccc(Cl)cc2)ccc1OCC(=O)N1CC(C)OC(C)C1 (centres undefined) | - | - | -54.4 | - | -
CCc1ccc(NC(=O)c2sc(-n3nc(C)c(CCC(C)C)c3C)nc2C)cc1 | - | - | . | - | -
C/C=C(/C)C(=O)O[C@@H]1[C@H](OC(=O)C=C(C)C)c2c(ccc3ccc(=O)oc23)OC1(C)C | - | - | - | - | -
